# KDM5B inhibitor – inhibitors of human KDM5B histone demethylase | Q9UGL1 | KDM5B demethylase, FDH-coupled NADH fluorescence (FDH is formaldehyde dehydrogenase) | Potency, µM (doses to about 57.7 µM), hits mostly inhibitors | 220,000 compounds, 2.6% hits; active = well fitted inhibition curve with a large enough effect; inconclusive = small, poorly fitted or top-dose-only effect; inactive = no such curve, though single readings can be large or run the other way; note: potency is the fitted concentration of half-maximal effect; 0% is about no effect; nearly all actives have a fitted effect of over 70% in size
#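 Compound dilutions met 200 nM (final) KDM5BΔAP for 10 min at room temperature before substrate addition. The substrate mix held 12.5 µM H3K4me3 with cofactors 25 µM α-ketoglutarate and 50 µM Fe²⁺. NADH signal gain over 30 min defined activity.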
# IP6K1 inh – inhibitors of human IP6K1; Q92551; IP6K1 kinase, ADP-Glo luminescence, 2 h; stronger effect = lower value; activity change, % (series mostly up to about 58 µM); 140,000 compounds, 0.81% hits; in the data active = activity change below about -25%; note: % is set by controls: 0 for no effect and ±100 for the full control effect
# Target sequence (Q92551 whole entry, looked up): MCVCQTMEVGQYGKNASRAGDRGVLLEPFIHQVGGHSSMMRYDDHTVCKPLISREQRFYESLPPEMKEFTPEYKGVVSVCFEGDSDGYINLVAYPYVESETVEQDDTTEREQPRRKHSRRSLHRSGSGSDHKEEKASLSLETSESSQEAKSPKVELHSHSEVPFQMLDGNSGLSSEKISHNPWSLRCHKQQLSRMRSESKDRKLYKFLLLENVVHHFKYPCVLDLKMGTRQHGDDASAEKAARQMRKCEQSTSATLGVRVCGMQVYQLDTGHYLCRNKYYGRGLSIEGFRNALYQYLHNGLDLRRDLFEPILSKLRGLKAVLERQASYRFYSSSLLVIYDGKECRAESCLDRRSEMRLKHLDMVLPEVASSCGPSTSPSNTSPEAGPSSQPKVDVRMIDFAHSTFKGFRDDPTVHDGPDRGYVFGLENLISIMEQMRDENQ
#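 ADP-Glo luminescence measures ADP made by human IP6K1 during a 2 h RT reaction with ATP/IP6 (mix at 1.3 mM/130 uM); top library doses 57.5 and 19.1 uM final.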
# Numbers without * were called inactive; i = inactive; u = inconclusive; x = no result given. Rows were chosen to be rich in hits. Some 2.8% of all compounds tested hit in one or more screens of this group.
SMILES,KDM5B inhibitor,IP6K1 inh
COc1ccc(Cc2nc3nccc(-c4ccc(F)cc4)n3n2)cc1,i,-5
O=C1CC2CCN(C(=O)c3ccc(F)cc3)CC2CCN1 (stereo not drawn),i,-10
O=C(NCc1nnc2ccc(-c3ccc(F)cc3)nn12)c1cc(Cl)ccc1F,25µM*,-1
COc1cc(F)ccc1-c1cc2c(ccn2C)c(C(=O)NCCc2cnc[nH]2)n1,i,-15
O=C1CCN(C(=O)Nc2ccccc2)CCCC(c2nc(-c3cnccn3)no2)CCN1 (stereo not drawn),i,17
CC(C)(C)OC(=O)N1CCC(N2CCN(Cc3ccccc3)C(=O)C2=O)CC1,i,45
CCCc1noc(-c2cccn3c(CNC(=O)c4ccc(OC)cc4C)nnc23)n1,i,0
Cc1nc2scc(CC(=O)NCc3ccco3)n2c(=O)c1-c1cc(C)n(-c2ccccc2F)n1,28µM*,-3
CCC(NC(=O)c1ccc2nc(-c3ccc(F)cc3)cn2c1)c1ncc(C)[nH]1 (stereo not drawn),25µM*,-16
Cc1cccc(CNC(=O)c2cc3c(N(C)Cc4ccccc4)nc(C)cn3n2)c1,25µM*,-9
c1cc(-c2ccsc2)n2nc(C3CCC3)nc2n1,u,1
O=C(NCc1ccccc1F)C1CCCN(c2ccnc3ccnn23)C1 (stereo not drawn),x,-6
CCOC(=O)c1cc(-c2ccc(C)cc2)n(CC(=O)Nc2cc(C)ccc2OC)c1C,i,x
O=C(Cc1c[nH]c2ncc(-c3cccc(CO)c3)cc12)N1CCOCC1,28µM*,-13
COCCCNC(=O)c1ccc(Cn2ccn3nc4c(c3c2=O)CCCC4)cc1,i,-3
Cc1nc(-c2ccc(F)cc2)n(CC(=O)NCc2ccc3c(c2)OCO3)c(=O)c1CCO,i,0
C=CCN1C[C@H]2COc3ccc(C)cc3[C@H]2N(C(=O)c2cccc(OC)c2)CCC1=O,x,-16
COc1ccc(C(=O)N2CC[C@H]3C(=O)NCCCCCCN(Cc4ccncc4)[C@@H]3C2)c(OC)n1,u,3
COc1cc(NC(=O)c2cc3c(N4CCCC4)nc(C)cn3n2)cc(OC)c1OC,u,3
CCC(=O)N1CCc2cc(Br)cc(S(=O)(=O)CCC(=O)NCc3ccc(F)cc3)c21,i,-12
CSCC(=O)N1CCC(C2CCNC2)CC1 (stereo not drawn),i,-4
COc1cc(NC(=O)CC2C(=O)OCCN2Cc2ccccc2)cc(OC)c1 (stereo not drawn),i,-6
COc1ccc(C(=O)Nc2ccc(-c3noc([C@@H]4CCCN4CCCc4ccccc4)n3)cn2)cc1,25µM*,12
Cn1c(Cn2cncn2)nnc1C1CCN(Cc2ccc3ccccc3n2)CC1,u,-17
CCC(N)(CC)c1cn(CC2CCCN(C(=O)Nc3ccsc3)C2)nn1 (stereo not drawn),i,6
SMILES,KDM5B inhibitor,IP6K1 inh
Cc1nc2c(NC3CCN(C(=O)c4cccn4C)CC3)cccn2n1,32µM*,12
Cc1cn2nc(C(=O)Nc3ccc(N(C)C)cc3)cc2c(N2CCCC2)n1,i,0
COC(=O)c1ccc(C(=O)OC)c(NC(=O)NCCn2c(-c3ccccc3)nc3ccccc32)c1,i,x
CC1(CNc2ccccc2)COc2ccc(C(=O)NCc3cccnc3)cc2N1 (stereo not drawn),i,-12
COc1ccccc1CN1CCC2(CCCN(C3CCOCC3)C2=O)C1 (stereo not drawn),u,23
COC1CCC12CCN(C(=O)c1cccnc1)CC2 (stereo not drawn),i,-6
O=C1Nc2ccc(-c3ccccc3)cc2C(=O)N2CCN(C(=O)NC3CCCCC3)C[C@H]12,i,6
CN(C)S(=O)(=O)c1cccc(NC(=O)c2ccc3ccccc3n2)c1,i,x
Cc1ccccc1C(=O)n1nc(-c2cccnc2)nc1NCc1ccccc1,i,20
Cn1ccc2c(C(=O)NCCc3cnc[nH]3)nc(-c3cccnc3)cc21,i,-16
CC(CCc1ccccc1)NC(=O)C(C)O (stereo not drawn),i,x
CCOC(=O)C(NC(=O)[C@@H](NC(=O)c1ccccc1OCC)C(C)C)C(=O)OCC,i,x
O=S(=O)(c1ccc(Br)cc1)c1nc(-c2cccs2)oc1SCc1ccccc1F,i,-3
CCCc1sc(C(=O)OCC(=O)NC(=O)NC2CC2)cc1CC,i,x
Cc1c(-c2ccc(F)cc2)[nH]c2ccc(CNC(=O)c3n[nH]c4c3CCCC4)cc12,10µM*,-22
c1cc(-c2ccc3c(c2)OCCCO3)n2nc(C3CCC3)nc2n1,16µM*,0
COc1ccccc1CCC(=O)N[C@@H]1CN(c2ccncn2)C[C@H]1CO,i,0
CCOC(=O)CCNC(=O)N1CCc2c(nc3cc(-c4ccccc4)[nH]n3c2=O)C1,28µM*,16
Cn1ncc2c(C(=O)NCc3ccccc3)cc(-c3ccccc3C(F)(F)F)nc21,x,-2
CCc1ccc(NC(=O)N2CCc3c(nc4cc(-c5ccc(OC)cc5)[nH]n4c3=O)C2)cc1,u,26
Nc1n[nH]c(CNc2cc(-c3ccc(F)cc3)nc3ccnn23)n1,28µM*,28
CCCc1noc(-c2cccn3c(CNC(=O)c4ccc(C(C)(C)C)cc4)nnc23)n1,u,3
Cn1nc(C2CCCN2)c2c(C(=O)NCc3cccs3)cc(C3CC3)nc21 (stereo not drawn),u,-4
COC(=O)C(NC(=O)N1CCc2nc3cc(-c4ccccc4)[nH]n3c(=O)c2C1)C(C)C (stereo not drawn),25µM*,13
COc1ccccc1-n1nc(-c2c(C)nc3scc(CC(=O)NCCC(C)C)n3c2=O)cc1C,28µM*,-1
SMILES,KDM5B inhibitor,IP6K1 inh
O=C(NC1CCN(c2cc(-c3ccc(F)cc3)[nH]n2)C1)c1ccccc1F (stereo not drawn),i,20
Cc1nc(CN2CC3(CCN(C)C3)c3cc(C(=O)NCc4ccccc4)ccc32)cs1 (stereo not drawn),35µM*,7
CC(C)n1cc2cc(C(=O)NCc3ccccn3)sc2c1,25µM*,-5
COc1ccc(C(=O)N2CCC(N3CC4CC(C3)[C@H]3CCCC(=O)N3C4)CC2)c(OC)n1 (stereo partly drawn),u,-3
COc1cccc(CN2CCC3(CC2)NCCc2c3[nH]c3ccc(OC)cc23)c1,25µM*,-1
COc1ncccc1-c1nc2cc(C(=O)NCCCc3ccccc3)ccc2o1,x,5
COc1cccc(-c2nc(-c3c(C)noc3C)cc3c2cc(C)n3CCN(C)C)c1OC,40µM*,-6
COC(=O)CNC(=O)c1nc(-c2ccccc2OC)c2cnccn12,100µM*,-16
O=C(NCc1nnc2cc(-c3nc(C4CC4)no3)ccn12)c1ccc(F)cc1,i,-5
CC(C)N(C(=O)c1cccc(F)c1)C(C)C,i,x
CNc1ccc([N+](=O)[O-])c(Nc2ccc3[nH]ncc3c2)n1,x,-7
COCCNC(=O)c1noc(-c2ccc[nH]c2=O)n1,28µM*,-9
CC(C)c1noc(-c2cccn3c(CNC(=O)c4c(F)cccc4Cl)nnc23)n1,16µM*,3
CC1(C)[C@H]2CC[C@@H](CNC(=O)c3ccccc3Cl)[C@@H]1C2,i,0
COc1cc(CN2CCC[C@H]2c2nc(-c3ccc(-c4ccncc4)nc3)no2)cc(OC)c1OC,i,-10
CC(=O)Nc1ccc(OCC(C)C)cc1,i,x
CCOc1ccc(C(=O)NCCn2ccn3nc(-c4ccc(OC)cc4)cc3c2=O)cc1,8.9µM*,1
O=C(CCl)N(CC1=CCSC1)c1ccccc1,i,x
Cc1ccc(F)cc1S(=O)(=O)N[C@@H]1CN(c2ncccn2)C[C@H]1CN(C)C,25µM*,23

# Bioassay records from PubChem.
